Measurements published in the supplement of paper PMC3842684.

How the values were obtained:
[1] = tested on: P. falciparum NF54-pfs16-GFP early (I-III) stage gametocytes; assay: relative % inhibition of viable gametocyte number; higher = more gametocytocidal; conditions: stage: early (I-III) gametocyte, incubation 72 h
Outline: (§1)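 Relative inhibition was normalised to in-plate vehicle and positive-control wells, with viable gametocytes defined on confocal images as elongated GFP objects whose MitoTracker Red signal exceeded a cut-off. NF54 pfs16-GFP gametocytes, magnet-isolated at early (I/IIa, day 2) or late (day 8) stage, were plated at 10% parasitaemia, 0.1% haematocrit with compound at 5 or 0.5 µM. Plates were incubated 72 h at 37°C, 5% CO2, 5% O2, then stained overnight.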

[2] = tested on: P. falciparum NF54-pfs16-GFP late (IV-V) stage gametocytes; assay: as above; conditions: stage: late (IV-V) gametocyte, incubation 72 h
Outline: as §1

SMILES	relative % inhibition ([1]; 0.5 µM)	relative % inhibition ([1]; 5 µM)	relative % inhibition ([2]; 0.5 µM)	relative % inhibition ([2]; 5 µM)
O=C(NC1CCCC1)c1ccc(N2CCC(NCc3cccc(C(F)(F)F)c3)CC2)cc1	2.61%	22.8%	6.99%	44.5%
O=C(Nc1ccsc1C(=O)NC1CCCCC1)c1ccc(F)cc1	-1.56%	19.9%	-4.86%	-23.6%
Cc1cc(NC(=O)c2cccc(C(F)(F)F)c2)n(-c2nc(-c3ccc4c(c3)OCO4)cs2)n1	-23.4%	-25.9%	18.8%	10.5%
COc1ccccc1N1C(=N)SC(=Cc2ccc(OCc3ccccc3F)cc2)C1=O	2.18%	25.8%	32.6%	69.4%
CN(C)CCNc1cc(-c2ccccc2)nc2ccccc12	-7.32%	-20.1%	-18.3%	6.35%
CC1CN(C(=O)c2sc3ccccc3c2Cl)CC(C)O1 (stereo not drawn)	-11.1%	1.13%	6.08%	-5.12%
Cc1ccc(-c2cc3nc4c(c(O)n3n2)CCCC4)cc1	5.35%	-1.24%	4.75%	9.04%
OC(CNCc1ccccc1)Cn1c2ccccc2c2ccccc21 (stereo not drawn)	0.736%	89.9%	21.5%	84.7%
COC(=O)c1ccc(Cl)c2c1C1C=CCC1C(c1cccc3ccccc13)N2 (stereo not drawn)	-9.28%	8.02%	-9.69%	35.3%
CC1CCN(Cc2c(O)ccc3cc(-c4nc5ccccc5s4)c(=O)oc23)CC1	2.97%	94.7%	18.2%	18.4%
O=C1c2ccccc2C2=Nc3ccccc3SC(c3cccc(F)c3)C12 (stereo not drawn)	30.8%	27.4%	43.7%	83.8%
CN(C)CCCNCc1ccc(-c2ccc(F)c(Cl)c2)o1	32.7%	99.5%	7.27%	20.8%
